Assay results taken from PubChem BioAssay (EPA / NIEHS).
Results filed as inconclusive are left out. The source made the active and inactive calls. How the source made its calls, unless noted: active means hit-call score of the fitted dose curve at least 0.9, where 1 is the maximum; inactive means score below 0.9.

Key:
[1] = target: Oxysterols receptor LXR-alpha (Homo sapiens) (UniProt Q13133); test: ATG_LXRa_TRANS: Attagene TRANS-FACTORIAL HepG2 Assay for human Liver X Receptor alpha (LXRa) (AID 2282980; active means hit-call score of the fitted dose curve at least 0.9, where 1 is the maximum); conditions: HepG2 Attagene TRANS reporter, LXRa transactivation
Method in brief: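 HepG2 cells were transiently transfected with multiplexed reporter units driven by chimeric LXRa–GAL4 fusion proteins, then dosed for 24 h. Reporter mRNA was quantified by RT-PCR, fluorescent labelling and capillary electrophoresis; gain of signal fitted against DMSO baseline.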

[2] = ATG_M_06_TRANS: Attagene TRANS-FACTORIAL HepG2 Assay for M06 Transcription Factor (Internal Marker) (AID 2282983; active means hit-call score of the fitted dose curve at least 0.9, where 1 is the maximum); conditions: HepG2 Attagene TRANS M06 internal marker reporter
Method in brief: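 In this multiplexed HepG2 system, compounds are incubated 24 h with cells carrying GAL4-UAS reporter units. Reporter RNA is amplified and resolved by capillary electrophoresis, and induction is scored against DMSO.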

[3] = target: Nuclear receptor subfamily 4 group A member 2 (Homo sapiens) (UniProt P43354); test: ATG_NURR1_TRANS: Attagene TRANS-FACTORIAL HepG2 Assay for human Nuclear Receptor Related Protein 1 (NURR1) (AID 2282985; active means hit-call score of the fitted dose curve at least 0.9, where 1 is the maximum); conditions: HepG2 Attagene TRANS reporter, mRNA readout
Method in brief: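 Endpoint: reporter mRNA increase relative to DMSO. HepG2 cells transfected with reporter units, treated 24 h; RNA processed by RT-PCR, labelling, HpaI digestion and capillary electrophoresis.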

[4] = target: Transcriptional activator Myb (Homo sapiens) (UniProt P10242); test: ATG_Myb_CIS: Attagene CIS-FACTORIAL HepG2 Assay for human Myeloblastosis (Myb) Proto-Oncogene Transcription Factor (AID 2282986); conditions: HepG2 Attagene CIS-FACTORIAL Myb reporter transcription; actives raise or lower the signal
Method in brief: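 Endogenous transcription factor activity at a Myb-responsive cis element is reported in human liver HepG2 cells after 24 h chemical treatment. Reporter mRNA is detected by RT-PCR and capillary electrophoresis fluorescence, with DMSO as baseline.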

[5] = target: Nuclear respiratory factor 1 (Homo sapiens) (UniProt Q16656); test: ATG_NRF1_CIS: Attagene CIS-FACTORIAL HepG2 Assay for human Nuclear Respiratory Factor 1 (NRF1) Orphan Gene (AID 2282987); conditions: HepG2 NRF1 cis-element reporter, Attagene multiplex; actives raise or lower the signal
Method in brief: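 Human hepatoma HepG2 cells carrying transfected promoter-regulated reporter units were incubated with test chemicals for 24 h. Reporter transcripts were measured by RT-PCR plus capillary electrophoresis, and endpoints derived by bidirectional fitting with DMSO as baseline.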

[6] = ATG_NFI_CIS: Attagene CIS-FACTORIAL HepG2 Assay for human Nuclear Factor I (NFI) (AID 2282989); conditions: HepG2 cis-regulatory reporter, NFI response element transcription; actives raise or lower the signal
Method in brief: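 HepG2 cells transiently transfected with cis-element-driven multiplexed reporter transcription units, dosed for 24 h. Reporter mRNA quantified by RT-PCR, fluorescent labelling, HpaI digestion and capillary electrophoresis; bidirectional fit versus DMSO baseline.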

[7] = target: Myc proto-oncogene protein (Homo sapiens) (UniProt P01106); test: ATG_Myc_CIS: Attagene CIS-FACTORIAL HepG2 Assay for human Myelocytomatosis (Myc) Proto-Oncogene Transcription Factor (AID 2282990); conditions: HepG2, Attagene cis-reporter transcription factor activity; actives raise or lower the signal
Method in brief: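 Transiently transfected HepG2 cells bearing cis-promoter reporter units for endogenous transcription factors; 24 h exposure. Reporter mRNA measured by RT-PCR, 6-FAM primer extension, HpaI cut and capillary electrophoresis; bidirectional fit relative to DMSO.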

[8] = ATG_NF_kB_CIS: Attagene CIS-FACTORIAL HepG2 Assay for human Nuclear Factor Kappa B (NF-kB) (AID 2282991); conditions: HepG2 Attagene cis-factorial NF-kB reporter mRNA; actives raise or lower the signal
Method in brief: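 Multiplexed cis-reporter assay in transiently transfected HepG2. 24 h treatment; RNA isolated, RT-PCR, labelled fragments resolved by CE. DMSO baseline.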

[9] = ATG_Oct_MLP_CIS: Attagene CIS-FACTORIAL HepG2 Assay for human Octamer-Binding Transcription Factor (Oct) (AID 2282993); conditions: HepG2 Attagene cis-factorial Oct reporter, mRNA; actives raise or lower the signal
Method in brief: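 HepG2 cells transiently transfected with cis-promoter-driven multiplexed reporter transcription units, dosed for 24 h. Reporter mRNA quantified by RT-PCR, fluorescent labelling, HpaI digestion and capillary electrophoresis; bidirectional fits versus DMSO baseline.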

[10] = target: Cellular tumor antigen p53 (Homo sapiens) (UniProt P04637); test: ATG_p53_CIS: Attagene CIS-FACTORIAL HepG2 Assay for human p53 Transcription Factor (AID 2282994); conditions: HepG2 p53 cis-element reporter, Attagene mRNA; actives raise or lower the signal
Method in brief: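 In HepG2 cells, reporter transcription units under cis-regulatory promoters were transiently introduced. Following 24 h treatment, RNA was processed to labelled, digested cDNA fragments read by capillary electrophoresis; fitting was bidirectional versus DMSO.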

[11] = target: Hepatocyte nuclear factor 4-alpha (Homo sapiens) (UniProt P41235); test: ATG_HNF4a_TRANS: Attagene TRANS-FACTORIAL HepG2 Assay for human Hepatocyte Nuclear Factor 4 alpha (HNF4a) (AID 2282982; active means hit-call score of the fitted dose curve at least 0.9, where 1 is the maximum); conditions: HepG2 HNF4a transactivation reporter, mRNA readout
Method in brief: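 Endpoint reflects transcriptional activation of a GAL4-UAS reporter by an HNF4a-GAL4 chimera in transfected HepG2 cells, 24 h post-dosing. Fluorescence from RT-PCR products separated by capillary electrophoresis; DMSO baseline.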

[12] = ATG_M_32_TRANS: Attagene TRANS-FACTORIAL HepG2 Assay for M32 Transcription Factor (Internal Marker) (AID 2282984; active means hit-call score of the fitted dose curve at least 0.9, where 1 is the maximum;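 further: transcript level of a background control reporter unit measured by RT-PCR and capillary electrophoresis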); conditions: HepG2 Attagene TRANS M32 internal marker reporter
Method in brief: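 Internal-marker readout from a multiplexed transcription reporter panel. HepG2 cells were transfected with GAL4-UAS reporter units, treated 24 hours, and reporter transcript levels determined by fluorescence after RT-PCR and capillary separation.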

[13] = target: Oxysterols receptor LXR-beta (Homo sapiens) (UniProt P55055); test: ATG_LXRb_TRANS: Attagene TRANS-FACTORIAL HepG2 Assay for human Liver X Receptor beta (LXRb) (AID 2282981; active means hit-call score of the fitted dose curve at least 0.9, where 1 is the maximum); conditions: HepG2 Attagene TRANS GAL4-LXRb reporter, mRNA
Method in brief: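 Multiplexed reporter assay, HepG2, 24 h dosing. Fluorescence of labelled RT-PCR products after capillary electrophoresis gives transcript level; positive fitting direction relative to DMSO.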

[14] = ATG_NRF2_ARE_CIS: Attagene CIS-FACTORIAL HepG2 Assay for human Nuclear Factor Erythroid 2 Related Factor 2 (NFR2) response to Antioxidant Response Elements (ARE) (AID 2282992); conditions: HepG2 Attagene ARE/NRF2 reporter, transcription factor activity; actives raise or lower the signal
Method in brief: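 Using transiently transfected HepG2 cells exposed for 24 h, reporter mRNA levels were determined by RT-PCR with fluorescent primer extension and capillary electrophoresis, analysed for gain or loss of signal against DMSO.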

[15] = BSK_3C_TissueFactor: BioMAP Diversity Plus: 3C Assay for Tissue Factor Biomarker Activity (AID 2282997); conditions: BioMAP 3C HUVEC, tissue factor biomarker readout; actives raise or lower the signal
Method in brief: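 Readout: Tissue Factor ELISA. Cells: human primary umbilical vein endothelium. Time: 24 h after dosing. Analysis: bidirectional fit, DMSO baseline.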

[16] = BSK_3C_uPAR: BioMAP Diversity Plus: 3C Assay for Urokinase-type plasminogen activator receptor (uPAR) Biomarker Activity (AID 2282998); conditions: BioMAP 3C HUVEC, uPAR biomarker ELISA; actives raise or lower the signal
Method in brief: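 Human umbilical vein endothelial primary cells were exposed to test chemical for 24 h. Cell-surface uPAR was then quantified by ELISA, and responses were fitted bidirectionally against DMSO as negative control and baseline.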

[17] = BSK_3C_VCAM1: BioMAP Diversity Plus: 3C Assay for Vascular cell adhesion molecule 1 (VCAM1) Biomarker Activity (AID 2282999); conditions: BioMAP 3C HUVEC, VCAM1 ELISA, cytokine-stimulated; actives raise or lower the signal
Method in brief: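 HUVEC primary cells, 24 h compound exposure; VCAM-1 by ELISA; gain/loss of signal fitted bidirectionally vs DMSO baseline.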

Measured: AC50

Nuclear respiratory factor 1 (Homo sapiens), sequence (Q16656 whole entry, looked up): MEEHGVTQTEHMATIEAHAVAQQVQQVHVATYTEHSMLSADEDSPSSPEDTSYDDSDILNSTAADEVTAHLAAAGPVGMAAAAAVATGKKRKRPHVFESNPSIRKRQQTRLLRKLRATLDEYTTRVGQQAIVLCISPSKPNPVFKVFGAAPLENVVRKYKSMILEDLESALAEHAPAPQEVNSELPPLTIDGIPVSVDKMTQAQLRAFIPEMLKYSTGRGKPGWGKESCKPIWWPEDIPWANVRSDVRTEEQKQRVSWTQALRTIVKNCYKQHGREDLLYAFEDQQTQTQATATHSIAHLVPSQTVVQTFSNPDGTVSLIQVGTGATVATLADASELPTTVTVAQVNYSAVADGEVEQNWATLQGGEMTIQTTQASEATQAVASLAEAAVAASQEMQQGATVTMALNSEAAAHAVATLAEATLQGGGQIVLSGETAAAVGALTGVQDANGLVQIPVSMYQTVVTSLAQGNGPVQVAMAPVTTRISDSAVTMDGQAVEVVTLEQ
Myc proto-oncogene protein (Homo sapiens), sequence (P01106 whole entry, looked up): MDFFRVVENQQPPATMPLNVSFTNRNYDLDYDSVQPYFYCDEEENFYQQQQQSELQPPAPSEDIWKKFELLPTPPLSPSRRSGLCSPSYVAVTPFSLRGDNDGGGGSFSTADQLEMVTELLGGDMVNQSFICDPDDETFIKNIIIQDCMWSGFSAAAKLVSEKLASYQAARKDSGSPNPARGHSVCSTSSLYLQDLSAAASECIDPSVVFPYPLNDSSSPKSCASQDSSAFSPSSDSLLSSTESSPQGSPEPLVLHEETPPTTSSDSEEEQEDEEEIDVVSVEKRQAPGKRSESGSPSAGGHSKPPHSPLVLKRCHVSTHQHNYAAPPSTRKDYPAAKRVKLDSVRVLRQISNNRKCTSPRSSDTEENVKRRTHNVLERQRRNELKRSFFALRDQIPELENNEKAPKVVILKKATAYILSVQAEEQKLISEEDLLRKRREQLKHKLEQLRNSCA
Nuclear receptor subfamily 4 group A member 2 (Homo sapiens), sequence (P43354 whole entry, looked up): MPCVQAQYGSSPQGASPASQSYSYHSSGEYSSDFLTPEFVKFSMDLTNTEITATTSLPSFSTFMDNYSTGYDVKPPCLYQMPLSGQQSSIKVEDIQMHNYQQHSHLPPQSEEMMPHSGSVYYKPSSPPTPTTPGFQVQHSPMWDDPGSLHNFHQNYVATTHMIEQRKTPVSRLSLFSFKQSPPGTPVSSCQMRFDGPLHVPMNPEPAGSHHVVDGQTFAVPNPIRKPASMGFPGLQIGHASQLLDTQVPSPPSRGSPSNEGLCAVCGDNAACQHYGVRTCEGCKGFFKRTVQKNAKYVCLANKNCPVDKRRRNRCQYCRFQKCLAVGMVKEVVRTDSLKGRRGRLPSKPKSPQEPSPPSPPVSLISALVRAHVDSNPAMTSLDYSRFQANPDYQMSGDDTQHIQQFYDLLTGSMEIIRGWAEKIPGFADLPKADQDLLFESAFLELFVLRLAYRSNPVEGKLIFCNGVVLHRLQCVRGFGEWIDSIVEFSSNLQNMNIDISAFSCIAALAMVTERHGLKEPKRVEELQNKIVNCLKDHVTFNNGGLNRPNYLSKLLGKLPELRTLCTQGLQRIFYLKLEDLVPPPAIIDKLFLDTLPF
Cellular tumor antigen p53 (Homo sapiens), sequence (P04637 whole entry, looked up, the tested form may be a part): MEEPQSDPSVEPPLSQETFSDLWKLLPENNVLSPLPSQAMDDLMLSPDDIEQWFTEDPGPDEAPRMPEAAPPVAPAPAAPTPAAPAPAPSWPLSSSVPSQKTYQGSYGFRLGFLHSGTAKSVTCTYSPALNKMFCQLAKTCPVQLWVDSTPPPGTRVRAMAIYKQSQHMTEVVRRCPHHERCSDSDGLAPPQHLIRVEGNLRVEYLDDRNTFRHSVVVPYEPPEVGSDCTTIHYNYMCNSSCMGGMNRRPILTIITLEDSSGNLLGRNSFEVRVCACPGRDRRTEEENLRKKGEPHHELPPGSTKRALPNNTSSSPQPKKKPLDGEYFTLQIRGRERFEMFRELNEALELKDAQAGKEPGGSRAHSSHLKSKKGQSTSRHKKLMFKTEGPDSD
Transcriptional activator Myb (Homo sapiens), sequence (P10242 whole entry, looked up): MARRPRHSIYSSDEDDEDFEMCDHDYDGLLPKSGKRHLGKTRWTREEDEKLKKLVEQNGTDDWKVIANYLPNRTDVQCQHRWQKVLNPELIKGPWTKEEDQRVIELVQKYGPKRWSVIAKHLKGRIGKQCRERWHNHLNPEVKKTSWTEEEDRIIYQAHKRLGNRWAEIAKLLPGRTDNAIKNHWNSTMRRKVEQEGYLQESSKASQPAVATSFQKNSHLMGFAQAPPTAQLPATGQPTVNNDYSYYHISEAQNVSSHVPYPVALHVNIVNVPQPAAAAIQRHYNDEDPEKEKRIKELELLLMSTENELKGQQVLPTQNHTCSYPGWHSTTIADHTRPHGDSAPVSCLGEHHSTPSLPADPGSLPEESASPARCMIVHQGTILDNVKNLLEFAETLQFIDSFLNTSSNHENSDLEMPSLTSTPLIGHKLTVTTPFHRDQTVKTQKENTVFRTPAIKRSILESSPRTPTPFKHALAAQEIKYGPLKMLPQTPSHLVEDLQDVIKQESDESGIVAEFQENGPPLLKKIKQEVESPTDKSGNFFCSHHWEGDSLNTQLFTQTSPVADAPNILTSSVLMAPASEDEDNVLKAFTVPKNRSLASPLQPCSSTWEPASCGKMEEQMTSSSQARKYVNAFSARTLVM
Oxysterols receptor LXR-alpha (Homo sapiens), sequence (Q13133 whole entry, looked up, the tested form may be a part): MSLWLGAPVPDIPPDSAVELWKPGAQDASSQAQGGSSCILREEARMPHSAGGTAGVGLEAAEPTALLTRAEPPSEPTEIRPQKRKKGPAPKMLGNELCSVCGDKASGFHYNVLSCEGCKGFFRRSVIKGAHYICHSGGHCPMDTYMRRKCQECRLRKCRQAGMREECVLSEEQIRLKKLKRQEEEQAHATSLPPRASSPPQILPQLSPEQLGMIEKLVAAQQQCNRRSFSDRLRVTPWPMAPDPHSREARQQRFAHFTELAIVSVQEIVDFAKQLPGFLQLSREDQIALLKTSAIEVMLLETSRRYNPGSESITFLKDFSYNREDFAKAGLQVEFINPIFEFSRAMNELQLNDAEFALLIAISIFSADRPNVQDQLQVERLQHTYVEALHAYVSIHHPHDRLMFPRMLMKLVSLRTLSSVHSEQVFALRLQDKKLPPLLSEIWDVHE
Hepatocyte nuclear factor 4-alpha (Homo sapiens), sequence (P41235 whole entry, looked up, the tested form may be a part): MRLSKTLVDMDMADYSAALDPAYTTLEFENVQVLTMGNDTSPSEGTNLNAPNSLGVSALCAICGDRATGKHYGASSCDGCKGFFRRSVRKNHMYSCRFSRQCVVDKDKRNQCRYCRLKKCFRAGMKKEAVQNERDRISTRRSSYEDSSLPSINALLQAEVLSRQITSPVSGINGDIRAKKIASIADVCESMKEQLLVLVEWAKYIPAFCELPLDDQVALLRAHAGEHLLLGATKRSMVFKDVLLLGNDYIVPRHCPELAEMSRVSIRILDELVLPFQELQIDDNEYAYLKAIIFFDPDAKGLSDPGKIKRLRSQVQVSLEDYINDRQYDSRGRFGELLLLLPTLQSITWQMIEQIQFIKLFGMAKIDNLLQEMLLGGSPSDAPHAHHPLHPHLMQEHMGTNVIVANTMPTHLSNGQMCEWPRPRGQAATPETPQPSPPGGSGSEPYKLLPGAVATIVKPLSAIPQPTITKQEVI
Oxysterols receptor LXR-beta (Homo sapiens), sequence (P55055 whole entry, looked up, the tested form may be a part): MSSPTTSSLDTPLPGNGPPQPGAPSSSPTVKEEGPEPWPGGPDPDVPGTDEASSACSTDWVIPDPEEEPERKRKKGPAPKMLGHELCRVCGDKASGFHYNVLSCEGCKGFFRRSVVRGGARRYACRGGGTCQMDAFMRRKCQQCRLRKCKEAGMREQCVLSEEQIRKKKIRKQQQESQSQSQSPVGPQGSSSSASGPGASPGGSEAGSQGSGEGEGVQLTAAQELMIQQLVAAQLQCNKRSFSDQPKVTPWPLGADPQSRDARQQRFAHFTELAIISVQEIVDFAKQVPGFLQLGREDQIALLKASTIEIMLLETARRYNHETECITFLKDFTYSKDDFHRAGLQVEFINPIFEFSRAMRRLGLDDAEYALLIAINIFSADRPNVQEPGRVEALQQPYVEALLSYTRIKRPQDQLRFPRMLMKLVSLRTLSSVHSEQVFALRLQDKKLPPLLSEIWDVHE

O=c1[nH]c2ccccc2c(=O)o1
inactive: [1] | [2] | [3] | [4] | [5] | [6] | [7] | [8] | [9] | [10]

Nc1ccc(Sc2ccc(N)cc2)cc1
inactive: [11] | [12] | [3] | [4] | [5] | [6] | [7] | [9]

[N-]=[N+]=[N-]
inactive: [2] | [3] | [4] | [5] | [6] | [8] | [14] | [9] | [10] | [15] | [16] | [17]
active: [13] 100 µM | [7] 100 µM

CCN(CC)c1ccccc1
inactive: [1] | [11] | [3] | [4] | [5] | [6] | [7] | [8] | [14] | [9] | [10] | [15] | [16] | [17]

Cc1ccc(O)cc1C
inactive: [4] | [7] | [9] | [10] | [15] | [16] | [17]
